# Test results: the supplement of paper PMC10338343
# ± gives the standard deviation.
# How the values were obtained:
# [1] = system: MILI (PIWIL2) piRISC loaded with L1MC piRNA (26 nt); assay: pre-steady-state target cleavage rate (min^-1); guide: L1MC piRNA 5'p-UAACUAAAUACUAUGCAAGCUGUAGG; higher = faster piRNA-guided slicing of the target; details: auxiliary factor: 500 nM mouse GTSF1
# In short: (§1)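 In Cleave-'n-Seq, a transcribed, DNA-blocked target RNA library (0.1 nM) was combined with 1 nM active affinity-purified piRISC bearing one synthetic guide, with or without 500 nM GTSF1 partner protein. Reactions ran in HEPES–potassium acetate buffer at 33 °C for 0–8 or 0–960 min. Uncleaved targets were sequenced and normalised to depth and to weakly complementary targets, three trials were pooled, and k3 was capped at 0.0001 min^-1. The pre-steady-state cleavage rate was obtained by fitting a burst-and-steady-state model.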
# [2] = system: EfPiwi piRISC loaded with L1MC piRNA (26 nt); assay: pre-steady-state target cleavage rate (min^-1); auxiliary factor: 500 nM Ephydatia muelleri Gtsf1; guide: L1MC piRNA 5'p-UAACUAAAUACUAUGCAAGCUGUAGG; MIWI and MILI are mouse PIWI proteins and EfPiwi is from a freshwater sponge; tags in brackets are library labels; higher = faster piRNA-guided slicing of the target
# In short: as §1
sequence,measurement,setting,value
UCCUGCUAGAGCUUGCAUAGUAUUUAGAUA,pre-steady-state target cleavage rate,[1],0.117 ± 0.015
same,pre-steady-state target cleavage rate,[2],0.00536 ± 0.0018
UCCUCCUACAGCUUGCAUAGUAUAUUCAAA,pre-steady-state target cleavage rate,[1],0.125 ± 0.025
same,pre-steady-state target cleavage rate,[2],0.00316 ± 0.0027
UCCUCCUACAGCUAGCAUAGUAUUUACUUA,pre-steady-state target cleavage rate,[1],0.15 ± 0.022
same,pre-steady-state target cleavage rate,[2],0.00296 ± 0.0027
UCCUCCUACAGCUUGCAUAAGUAUUUAGUUA,pre-steady-state target cleavage rate,[1],0.0109 ± 0.0055
same,pre-steady-state target cleavage rate,[2],0.00345 ± 0.0019
UCCUGCUACAGCUUGCAAAGUAUUUACAAA,pre-steady-state target cleavage rate,[1],0.0731 ± 0.018
same,pre-steady-state target cleavage rate,[2],0.00394 ± 0.0025
UCCUCCUACAGCUUGCAUAGAAUUUAGUUA,pre-steady-state target cleavage rate,[1],0.1 ± 0.021
same,pre-steady-state target cleavage rate,[2],0.0078 ± 0.0023
UCCUGGAACAGCAAGCAUAGUAUUUAGAAA,pre-steady-state target cleavage rate,[1],0.162 ± 0.025
same,pre-steady-state target cleavage rate,[2],0.00309 ± 0.002
UCCUCCUACAGCUUGCAAACUAUUUAGUUA,pre-steady-state target cleavage rate,[1],0.0393 ± 0.0078
same,pre-steady-state target cleavage rate,[2],0.00937 ± 0.0039
UCCUGGAACAGCUUGCAUUGUAUUUUGUUA,pre-steady-state target cleavage rate,[1],0.102 ± 0.013
same,pre-steady-state target cleavage rate,[2],0.00509 ± 0.0026
UCCUGGAACAGGAUGCAUAGUAUUUACAAA,pre-steady-state target cleavage rate,[1],0.0486 ± 0.017
same,pre-steady-state target cleavage rate,[2],0.00226 ± 0.0018
UCCUCCUACAGCUUGCAUAGUAUUAAGAAA,pre-steady-state target cleavage rate,[1],0.159 ± 0.036
same,pre-steady-state target cleavage rate,[2],0.0051 ± 0.0031
UCCUGCUACAGCUUGCAUAGUUAAUAGUUA,pre-steady-state target cleavage rate,[1],0.0263 ± 0.0097
same,pre-steady-state target cleavage rate,[2],0.00347 ± 0.0032
UCCUGGAACAGCUUGCAUAGUAUAAAGAAA,pre-steady-state target cleavage rate,[1],0.0192 ± 0.0088
same,pre-steady-state target cleavage rate,[2],0.00217 ± 0.0021
UCCUGCUACAGCUUGCAUAGUUUUAGUUA,pre-steady-state target cleavage rate,[1],0.0113 ± 0.0045
same,pre-steady-state target cleavage rate,[2],0.00248 ± 0.0013
UCCUGCUACAGCUUGCAUAGUAUAAAGUAA,pre-steady-state target cleavage rate,[1],0.0784 ± 0.021
same,pre-steady-state target cleavage rate,[2],0.00224 ± 0.0017
UCCUGCUAGAGCUUGCAUAGUAUUUAGUAA,pre-steady-state target cleavage rate,[1],0.161 ± 0.023
same,pre-steady-state target cleavage rate,[2],0.00419 ± 0.0014
UCCUGGUACAGCUUGCAUAGUAAUUAGUAA,pre-steady-state target cleavage rate,[1],0.212 ± 0.037
same,pre-steady-state target cleavage rate,[2],0.00568 ± 0.0029
UCCUCCUACAGCUUGCAUACUAUUUUGUUA,pre-steady-state target cleavage rate,[1],0.0272 ± 0.0077
same,pre-steady-state target cleavage rate,[2],0.00468 ± 0.0034
UCCUGGAUCAGCUUGCUAUAGUAUUUAGUUA,pre-steady-state target cleavage rate,[1],0.0101 ± 0.0052
same,pre-steady-state target cleavage rate,[2],0.00528 ± 0.0019
UCCUGGAUGUCCUUGCAUAGUAUUUAGAUUA,pre-steady-state target cleavage rate,[1],0.101 ± 0.022
same,pre-steady-state target cleavage rate,[2],0.00316 ± 0.003
UCCUCCAUCAGCUUGCAUAGUAUUUACAAA,pre-steady-state target cleavage rate,[1],0.0667 ± 0.017
same,pre-steady-state target cleavage rate,[2],0.00282 ± 0.0024
UCCUCCUAGAGCUUGCAUAGUAUUUUCAAA,pre-steady-state target cleavage rate,[1],0.0731 ± 0.019
same,pre-steady-state target cleavage rate,[2],0.00252 ± 0.0022
UCCUGCUACAGCUUGCAUAGUUUUUAGAAA,pre-steady-state target cleavage rate,[1],0.0163 ± 0.0061
same,pre-steady-state target cleavage rate,[2],0.00343 ± 0.0019
UCCUGGAUGACCUUGCAUAGUAUUUAGAUA,pre-steady-state target cleavage rate,[1],0.115 ± 0.034
same,pre-steady-state target cleavage rate,[2],0.00355 ± 0.0027
UCCUCCUACAGCUUGCUAUAGUAUUUAGUUA,pre-steady-state target cleavage rate,[1],0.0206 ± 0.0064
same,pre-steady-state target cleavage rate,[2],0.00859 ± 0.0032
UCCUCCUACAGCUUGCUUAGUAUUAAGUUA,pre-steady-state target cleavage rate,[1],0.116 ± 0.018
same,pre-steady-state target cleavage rate,[2],0.00459 ± 0.0031
UCCUCCAACAGCUUGCAUAGUAUUUACAAA,pre-steady-state target cleavage rate,[1],0.113 ± 0.022
same,pre-steady-state target cleavage rate,[2],0.00355 ± 0.0024
UCCUCCUACAGCUUGCAUUGUAUUUACAAA,pre-steady-state target cleavage rate,[1],0.0269 ± 0.0098
same,pre-steady-state target cleavage rate,[2],0.00314 ± 0.003
UCCUCCUACAGCUAGCAUAGUAUUUAGAUA,pre-steady-state target cleavage rate,[1],0.144 ± 0.025
same,pre-steady-state target cleavage rate,[2],0.00495 ± 0.0024
UCCUGGAACAGCUUGCAUAAUAUUUAGUUA,pre-steady-state target cleavage rate,[1],0.298 ± 0.028
same,pre-steady-state target cleavage rate,[2],0.00487 ± 0.0024
UCCUCCUACAGCUUGCAUAGAAUUAAGUUA,pre-steady-state target cleavage rate,[1],0.127 ± 0.03
same,pre-steady-state target cleavage rate,[2],0.00382 ± 0.0025
UCCUGCUACAGCUUGCAUAGUAAUUACAAA,pre-steady-state target cleavage rate,[1],0.0901 ± 0.029
same,pre-steady-state target cleavage rate,[2],0.00259 ± 0.0018
UCCUGGUACAGCUUGCAUACUAUUAAGUUA,pre-steady-state target cleavage rate,[1],0.0468 ± 0.016
same,pre-steady-state target cleavage rate,[2],0.00282 ± 0.0022
UCCUGCUUCAGCUUGCAUAGAAUUUAGUUA,pre-steady-state target cleavage rate,[1],0.0587 ± 0.011
same,pre-steady-state target cleavage rate,[2],0.00544 ± 0.0015
UCCUGGAACAGCUUGCAUAGUAUUUAGCUUA,pre-steady-state target cleavage rate,[1],0.195 ± 0.047
same,pre-steady-state target cleavage rate,[2],0.00529 ± 0.0018
UCCUGGAUCAGCUUGCAUACUAUUUACUUA,pre-steady-state target cleavage rate,[1],0.0867 ± 0.02
same,pre-steady-state target cleavage rate,[2],0.00362 ± 0.0032
UCCUCCUACAGCUUGCAUAGUAUAAUGAAA,pre-steady-state target cleavage rate,[1],0.0878 ± 0.019
same,pre-steady-state target cleavage rate,[2],0.00235 ± 0.0022
UCCUGGAACAGCUUGCAUAGUAUUAAGAUA,pre-steady-state target cleavage rate,[1],0.0769 ± 0.019
same,pre-steady-state target cleavage rate,[2],0.00257 ± 0.0022
UCCUGGAUGUCCUUGCAUAGUAUUUAGGUA,pre-steady-state target cleavage rate,[1],0.0702 ± 0.017
same,pre-steady-state target cleavage rate,[2],0.00431 ± 0.0026
UCCUGGAUGUGCUUGACAUAGUAUUUAGUUA,pre-steady-state target cleavage rate,[1],0.0338 ± 0.009
same,pre-steady-state target cleavage rate,[2],0.0797 ± 0.03
UCCUGGAUGAGCUUGGCAUAGUAUUUAGUUA,pre-steady-state target cleavage rate,[1],0.224 ± 0.054
same,pre-steady-state target cleavage rate,[2],0.0123 ± 0.0039
UCCUGGAUCAGCUUGCAUUGUAUUUAGAUA,pre-steady-state target cleavage rate,[1],0.103 ± 0.019
same,pre-steady-state target cleavage rate,[2],0.00276 ± 0.0021
UCCUCCUAGUGCUUGCAUAGUAUUUACAAA,pre-steady-state target cleavage rate,[1],0.0188 ± 0.0067
same,pre-steady-state target cleavage rate,[2],0.00293 ± 0.0029
UCCUGGAACAGCUUGCAUAGUUAUUAGUAA,pre-steady-state target cleavage rate,[1],0.0204 ± 0.0084
same,pre-steady-state target cleavage rate,[2],0.00454 ± 0.0037
UCCUCCUACACCUUGCAUACUAUUUAGUUA,pre-steady-state target cleavage rate,[1],0.0962 ± 0.025
same,pre-steady-state target cleavage rate,[2],0.00578 ± 0.0029
UCCUGCUACAGCAUGCAUAGUAUUUAGAUA,pre-steady-state target cleavage rate,[1],0.179 ± 0.033
same,pre-steady-state target cleavage rate,[2],0.00378 ± 0.0015
UCCUCCUACACGUUGCAUAGUAUUUAGAAA,pre-steady-state target cleavage rate,[1],0.161 ± 0.029
same,pre-steady-state target cleavage rate,[2],0.00396 ± 0.003
UCCUGGAACAGCUUGCUAUAGUAUUUAGUUA,pre-steady-state target cleavage rate,[1],0.028 ± 0.0077
same,pre-steady-state target cleavage rate,[2],0.00682 ± 0.0023
UCCUGCUACAGGAUGCAUAGUAUUUAGAAA,pre-steady-state target cleavage rate,[1],0.0163 ± 0.0074
same,pre-steady-state target cleavage rate,[2],0.00248 ± 0.0014
UCCUCCUACAGCUUGCAUAGAAUUUAGUAA,pre-steady-state target cleavage rate,[1],0.148 ± 0.035
same,pre-steady-state target cleavage rate,[2],0.00443 ± 0.0022
UCCUGGUACAGCUUGCAUACUAUUUAGAAA,pre-steady-state target cleavage rate,[1],0.0227 ± 0.011
same,pre-steady-state target cleavage rate,[2],0.00236 ± 0.0018
UCCUGCUACAGCUUGCAUAGUAUUAUCUUA,pre-steady-state target cleavage rate,[1],0.16 ± 0.035
same,pre-steady-state target cleavage rate,[2],0.00653 ± 0.0042
UCCUGGAACAGCUUGCAUAGUAUUUAGAUA,pre-steady-state target cleavage rate,[1],0.137 ± 0.025
same,pre-steady-state target cleavage rate,[2],0.00437 ± 0.0016
UCCUGGAACAGCUUGCAUAGUAUUGAGUUA,pre-steady-state target cleavage rate,[1],0.172 ± 0.029
same,pre-steady-state target cleavage rate,[2],0.00624 ± 0.0022
UCCUGCUACAGCUUGGAUACUAUUUAGUUA,pre-steady-state target cleavage rate,[1],0.0884 ± 0.018
same,pre-steady-state target cleavage rate,[2],0.00633 ± 0.0024
UCCUGGAACAGGUUGCAUAGUAUUUAGAAA,pre-steady-state target cleavage rate,[1],0.163 ± 0.026
same,pre-steady-state target cleavage rate,[2],0.00261 ± 0.0017
UCCUCCUACAGCUUGGAUAGUAUUUACAAA,pre-steady-state target cleavage rate,[1],0.021 ± 0.0081
same,pre-steady-state target cleavage rate,[2],0.00267 ± 0.0022
UCCUGCAUCAGCUUGCAUAGUAUUUAGAAA,pre-steady-state target cleavage rate,[1],0.127 ± 0.022
same,pre-steady-state target cleavage rate,[2],0.00393 ± 0.0017
UCCUGGAUGAGCUUGCAUAGUAUUAAGAAA,pre-steady-state target cleavage rate,[1],0.0183 ± 0.0092
same,pre-steady-state target cleavage rate,[2],0.004 ± 0.0026
UCCUGGAACAGCUUGCAUAGUAUUCUAGUUA,pre-steady-state target cleavage rate,[1],0.145 ± 0.032
same,pre-steady-state target cleavage rate,[2],0.00277 ± 0.0018
